Among all 320,000 compounds or so, about 3,100 (0.97%) were called active. This excerpt belongs to a sample that is enriched for actives. Values without a mark were called inactive.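 Rule for the calls: active = mean replicate inhibition of at least 70% and a set share of replicates each scoring 70 or more; inconclusive = meets just one of the two criteria; inactive = fails both criteria.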
Biological target: Scavenger receptor class B member 1 (Mus musculus) (UniProt Q61009)
Assay: inhibitors of SR-BI mediated HDL lipid uptake, primary screen, ldlA[mSR-BI] cells, fluorescence, single point (AID 488896);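 note: 0% = median of neutral control wells and 100% = median of positive control wells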
Conditions: ldlA[mSR-BI] CHO cells, DiI-HDL uptake fluorescence, 3 h; at 12.5 µM; stronger effect = higher value

Chain of Scavenger receptor class B member 1 (Mus musculus) (Q61009 whole entry, looked up): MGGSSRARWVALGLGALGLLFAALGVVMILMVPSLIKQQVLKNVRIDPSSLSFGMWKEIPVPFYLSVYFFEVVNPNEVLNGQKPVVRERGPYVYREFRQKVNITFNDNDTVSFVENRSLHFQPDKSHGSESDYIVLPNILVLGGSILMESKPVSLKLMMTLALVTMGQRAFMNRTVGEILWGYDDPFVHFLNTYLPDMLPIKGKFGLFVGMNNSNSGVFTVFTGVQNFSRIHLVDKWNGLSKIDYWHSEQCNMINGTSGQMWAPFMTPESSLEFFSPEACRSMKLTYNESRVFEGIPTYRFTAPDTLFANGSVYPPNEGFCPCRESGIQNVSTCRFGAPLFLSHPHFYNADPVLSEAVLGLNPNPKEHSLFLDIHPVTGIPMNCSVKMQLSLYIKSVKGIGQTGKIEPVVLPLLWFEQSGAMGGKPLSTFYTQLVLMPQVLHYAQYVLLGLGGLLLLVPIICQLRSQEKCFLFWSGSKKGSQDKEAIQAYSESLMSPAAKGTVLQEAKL

| Structure (SMILES) | inhibition |
| --- | --- |
| CC(C)CN(C(=O)COC(=O)c1ccc(Cl)c(N)c1)c1c(N)n(Cc2ccccc2)c(=O)[nH]c1=O | 21.7% |
| N#CCc1c[nH]c2ccc([N+](=O)[O-])cc12 | -13.4% |
| O=C(O)c1ccc(OCC2CCCO2)cc1 (stereo unspecified) | -17.3% |
| CC(=O)Oc1ccc(OC(C)=O)c2c1C1C=CC2CC1 | -21.7% |
| COC(=O)Cc1c(-c2[nH]c3ccccc3c2CC(=O)OC)[nH]c2ccccc12 | 37.9% |
| Cc1ccc(S(=O)(=O)c2cc3c(=O)n4cccc(C)c4nc3n(CCc3ccccc3)c2=N)cc1C | -25.8% |
| CCC(C(=O)OCC(=O)Nc1ccc(C(=O)Nc2ccc(OC)cc2)cc1)c1ccccc1 (stereo unspecified) | 79.1% (active) |
| CC(Nc1ccc([N+](=O)[O-])cc1[N+](=O)[O-])c1ccccc1 (stereo unspecified) | 21.4% |
| Cc1nc(Nc2ccccc2C)c2cnn(C)c2n1 | -3.29% |
| CCOc1ccc(-n2c(O)c(/C=N/Nc3nnc(C)c(=O)[nH]3)c3ccccc3c2=O)cc1 | 108% (active) |
| COc1ccc(NC(=O)CCC(=O)Nc2cc(OC)c(NC(=O)c3ccco3)cc2OC)c(OC)c1 | 58.1% |
| Cc1ccc(S(=O)(=O)N2CCN(C(=O)c3cc(S(=O)(=O)N4CCOCC4)ccc3F)CC2)cc1 | -4.26% |
| CCCC(=O)N1CCN(c2nnc(-c3ccc(C)cc3)c3ccccc23)CC1 | 76.8% (active) |
| Brc1ccc(-c2csc(N/N=C/c3cccnc3)n2)cc1 | 37.2% |
| Cc1nc(N)nc(Cl)c1CCC1OCCO1 | -19.5% |
| O=C1Nc2ccc(Br)cc2/C1=N/N=C/C1=C(N2CCOCC2)C(=C\c2ccccc2)/CC1 | 147% (active) |
| CC(C)(C)S(=O)(=O)N1Cc2cc(CO)cc(CCO)c2[C@H]1CCO | 2.47% |
| COc1ccc(CNC(=O)COC(=O)C2=Cc3ccccc3OC2)cc1 | -3.54% |
| CCn1c(-c2cc(OC)ccc2OC)csc1=Nc1c(C)n(C)n(-c2ccccc2)c1=O | -4.8% |
| COc1ccc(OC)c(NC(=O)CC(Cc2ccccc2OC)C(=O)O)c1 (stereo unspecified) | -10.9% |
| O=c1[nH]c2c(c(=O)n1-c1ccccc1)CCO2 | 2.86% |
| CC1=CC(C)(C)N(C(=O)CSc2nccn2C)c2cc(C)ccc21 | -2.67% |
| CCCc1cc(=O)[nH]c(SCC(=O)c2cc(C)n(CCC)c2C)n1 | 10.7% |
| O=C(Cc1ccc(NC(=O)C2CCCN(C(=O)CCc3ccccc3)C2)cc1)Nc1ccc(C(=O)N2CCOCC2)cc1 (stereo unspecified) | 58.6% |
| COCC(=O)N(C)[C@H]1C[C@H]2c3cc(Oc4ccccc4C)ccc3CCN2C(=O)[C@H]1[C@H](C)O | 5.04% |
| CCOc1ccc(C(C)=O)cc1COC(=O)CNC(=O)c1cccs1 | 72.6% (active) |

Source: PubChem BioAssay AID488896 (Broad Institute, 2010)
